BoNT-A LC inh2: BoNT/A light chain protease inhibitors, primary screen, biochemical, flow cytometry, MLPCN library | Botulinum neurotoxin type A light chain protease (Clostridium botulinum A str. ATCC 3502) | multiplex microsphere protease substrate cleavage | inhibition, % at 10 µM | hit rate 0.17% among 360,000 | AID 588499, 2011; further: plate controls were buffer without enzyme for full effect and enzyme alone for no effect
Anthrax LF prot: Bacillus anthracis LF protease inhibitors, primary screen, biochemical, multiplex microsphere, MLPCN library; Lethal factor (Bacillus anthracis), P15917; multiplex microsphere protease cleavage assay; inhibition, % at 10 µM; hit rate 0.12% among 360,000; AID 588501, 2011; further: plate controls were buffer without enzyme for full effect and enzyme alone for no effect
MazEF act: activators of E. coli MazEF toxin-antitoxin RNase, primary screen, biochemical, fluorescence, uHTS; FAM/BHQ RNA-DNA oligo cleavage fluorescence, 5 h; activation, % at 20 µM; hit rate 0.32% among 350,000; AID 504720, 2011; in the data active means activation above about 50%
Target sequence (P0AE70 whole entry, looked up): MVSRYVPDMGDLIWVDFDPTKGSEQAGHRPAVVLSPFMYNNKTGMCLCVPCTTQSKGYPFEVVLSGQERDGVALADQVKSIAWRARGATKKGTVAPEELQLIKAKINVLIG
Bead autofluor: compound fluorescence in toxin protease inhibitor counterscreen. compound autofluorescence counterscreen, microsphere flow cytometry; active compounds read high. fluorescence intensity (no concentration beside the values). hit rate 3.1% among 360,000. AID 624483; in the data active means fluorescence intensity above about 16000
BoNT-F LC inh: BoNT/F light chain protease inhibitors, primary screen, biochemical, flow cytometry, MLPCN library; Multiplex microsphere protease cleavage assay; inhibition, % at 10 µM; hit rate 0.22% among 360,000; in the data active means inhibition above about 35%, passing the limit was not always enough; further: plate controls were buffer without enzyme for full effect and enzyme alone for no effect
An asterisk follows results filed as active. This is a sample that favours compounds with a hit; in the whole collection about 3.7% have one here. Unless noted, no stated cut-off is given here; in the data, active means inhibition above about 30%; inconclusive means no clear call, values can overlap the other calls; inactive means below that.

COc1cc(/C=C2/SC(=S)N(CC(=O)Nc3nc4ccccc4s3)C2=O)cc(OC)c1OC was read as BoNT-A LC inh2 40*, Anthrax LF prot 42*, MazEF act -34, Bead autofluor 5455 and BoNT-F LC inh 34.
`CN(c1ccccc1C(=O)N1CCCC1)S(C)(=O)=O` gave BoNT-A LC inh2 -1, Anthrax LF prot -7, MazEF act -2, Bead autofluor 4702 and BoNT-F LC inh inconclusive.
CCC1(CC)C(=O)NC(=O)NC1=Nc1ccccc1 was read as BoNT-A LC inh2 0, Anthrax LF prot 0, MazEF act 4, Bead autofluor 1967 and BoNT-F LC inh 0.
Screening CC(C)Cc1cc(C(=O)N2N=C(C(F)F)CC2(O)C(F)F)c2ccccc2n1 (centres undefined) returned BoNT-A LC inh2 -10, Anthrax LF prot 0, MazEF act 8, Bead autofluor 22633* and BoNT-F LC inh -12.
CCC(C)(C(=O)NC1CCCCC1)N(C(=O)c1cnccn1)c1c(C)n(C)n(-c2ccccc2)c1=O (centres undefined) was read as BoNT-A LC inh2 inconclusive, Anthrax LF prot 0, MazEF act 1, Bead autofluor 21469* and BoNT-F LC inh -2.

Screens: PubChem, several laboratories
